Source: the supplement of paper PMC11732987, “Enantioselective OTUD7B fragment discovery through chemoproteomics screening and high-throughput optimisation” (Communications Chemistry, 2025)

How the values were obtained:
Test in all cases: log2 ratio of Biotin-Ahx-Ub-VS probe labelling (fragment/DMSO); higher = less target engagement (more negative = stronger competition), active = hit call of the paper (q ≤ 0.05, log2 ratio ≤ -1)
Conditions in all cases: compound concentration: 200 uM; treatment time: 3 h
USP19 = target: T1, USP19 (UniProt O94966)
T1 sequence (whole entry): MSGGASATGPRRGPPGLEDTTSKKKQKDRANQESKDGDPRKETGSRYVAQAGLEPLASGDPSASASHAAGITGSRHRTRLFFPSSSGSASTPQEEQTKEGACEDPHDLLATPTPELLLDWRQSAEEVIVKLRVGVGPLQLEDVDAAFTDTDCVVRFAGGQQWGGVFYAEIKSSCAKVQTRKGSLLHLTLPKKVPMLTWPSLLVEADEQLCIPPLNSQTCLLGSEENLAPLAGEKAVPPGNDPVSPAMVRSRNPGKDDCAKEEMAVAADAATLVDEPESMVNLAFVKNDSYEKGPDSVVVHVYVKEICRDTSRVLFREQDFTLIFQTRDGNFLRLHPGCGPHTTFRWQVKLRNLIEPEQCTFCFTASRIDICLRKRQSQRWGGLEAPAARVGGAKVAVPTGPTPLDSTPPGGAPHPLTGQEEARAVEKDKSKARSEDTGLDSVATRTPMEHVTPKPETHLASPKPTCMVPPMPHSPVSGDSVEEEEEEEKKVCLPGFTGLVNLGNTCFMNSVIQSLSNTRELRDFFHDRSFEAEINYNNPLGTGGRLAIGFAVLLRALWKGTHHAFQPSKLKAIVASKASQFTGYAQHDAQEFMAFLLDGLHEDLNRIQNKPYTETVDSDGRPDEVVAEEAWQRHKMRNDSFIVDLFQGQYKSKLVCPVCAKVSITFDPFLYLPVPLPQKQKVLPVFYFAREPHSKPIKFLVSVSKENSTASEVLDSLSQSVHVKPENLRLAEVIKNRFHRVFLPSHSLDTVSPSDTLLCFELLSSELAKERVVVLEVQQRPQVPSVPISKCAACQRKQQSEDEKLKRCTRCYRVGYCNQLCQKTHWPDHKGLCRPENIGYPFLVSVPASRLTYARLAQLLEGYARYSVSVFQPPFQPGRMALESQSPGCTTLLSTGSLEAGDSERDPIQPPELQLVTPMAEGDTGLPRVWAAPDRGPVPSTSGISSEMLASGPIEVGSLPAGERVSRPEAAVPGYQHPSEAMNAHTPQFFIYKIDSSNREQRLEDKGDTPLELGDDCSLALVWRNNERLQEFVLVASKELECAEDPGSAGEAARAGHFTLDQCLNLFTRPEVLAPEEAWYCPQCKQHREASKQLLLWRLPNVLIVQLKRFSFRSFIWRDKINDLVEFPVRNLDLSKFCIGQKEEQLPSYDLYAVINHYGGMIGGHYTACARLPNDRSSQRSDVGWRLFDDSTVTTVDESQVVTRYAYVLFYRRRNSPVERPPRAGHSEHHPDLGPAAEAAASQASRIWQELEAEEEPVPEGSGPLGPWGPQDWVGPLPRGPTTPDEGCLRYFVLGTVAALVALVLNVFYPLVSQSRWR
How it was run: (§1)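 The table lists average log2 ratios of fragment over vehicle, from an unpaired t-test on global-median-normalised Spectronaut label-free quantities. Proteins with ≥2 unique peptides were used. Samples were HEK293T lysate (495 µg) treated in triplicate with fragment at 200 µM or vehicle for 3 h, then with Biotin-Ahx-Ub-VS (0.5 µM final) for 1 h, with labelled DUBs NeutrAvidin-enriched and run by diaPASEF LC-MS/MS.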

USP24 = USP24 (UniProt Q9UPU5)
How it was run: as §1

USP25 = target: T2, USP25 (UniProt Q9UHP3)
T2 sequence (whole entry): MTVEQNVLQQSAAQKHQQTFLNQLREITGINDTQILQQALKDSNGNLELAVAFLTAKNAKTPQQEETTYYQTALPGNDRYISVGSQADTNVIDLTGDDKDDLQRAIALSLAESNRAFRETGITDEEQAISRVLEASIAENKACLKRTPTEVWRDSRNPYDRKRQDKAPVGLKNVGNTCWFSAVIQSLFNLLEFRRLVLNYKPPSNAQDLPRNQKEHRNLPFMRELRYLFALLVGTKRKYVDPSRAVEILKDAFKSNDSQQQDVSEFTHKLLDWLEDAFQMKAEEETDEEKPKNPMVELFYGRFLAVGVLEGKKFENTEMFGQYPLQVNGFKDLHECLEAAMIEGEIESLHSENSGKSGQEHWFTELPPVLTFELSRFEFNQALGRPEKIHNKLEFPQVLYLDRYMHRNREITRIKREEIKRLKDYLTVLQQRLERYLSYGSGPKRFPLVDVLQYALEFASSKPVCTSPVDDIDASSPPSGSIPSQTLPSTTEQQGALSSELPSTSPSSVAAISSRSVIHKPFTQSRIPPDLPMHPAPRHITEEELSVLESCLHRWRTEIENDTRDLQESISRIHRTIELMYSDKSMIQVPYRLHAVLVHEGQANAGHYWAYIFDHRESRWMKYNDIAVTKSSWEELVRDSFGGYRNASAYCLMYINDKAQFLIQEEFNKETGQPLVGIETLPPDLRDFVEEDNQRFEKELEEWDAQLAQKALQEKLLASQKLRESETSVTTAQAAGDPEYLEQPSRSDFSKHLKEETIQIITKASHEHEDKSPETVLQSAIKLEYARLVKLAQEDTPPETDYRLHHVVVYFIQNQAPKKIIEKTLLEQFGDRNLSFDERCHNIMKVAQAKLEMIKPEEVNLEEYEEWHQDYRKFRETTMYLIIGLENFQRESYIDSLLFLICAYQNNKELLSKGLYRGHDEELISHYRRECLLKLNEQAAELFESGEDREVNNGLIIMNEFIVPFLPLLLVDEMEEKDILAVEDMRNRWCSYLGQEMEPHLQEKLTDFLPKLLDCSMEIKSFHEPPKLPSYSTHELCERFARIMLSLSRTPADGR
How it was run: as §1

USP28 = target: T3, USP28 (UniProt Q96RU2)
T3 sequence (whole entry): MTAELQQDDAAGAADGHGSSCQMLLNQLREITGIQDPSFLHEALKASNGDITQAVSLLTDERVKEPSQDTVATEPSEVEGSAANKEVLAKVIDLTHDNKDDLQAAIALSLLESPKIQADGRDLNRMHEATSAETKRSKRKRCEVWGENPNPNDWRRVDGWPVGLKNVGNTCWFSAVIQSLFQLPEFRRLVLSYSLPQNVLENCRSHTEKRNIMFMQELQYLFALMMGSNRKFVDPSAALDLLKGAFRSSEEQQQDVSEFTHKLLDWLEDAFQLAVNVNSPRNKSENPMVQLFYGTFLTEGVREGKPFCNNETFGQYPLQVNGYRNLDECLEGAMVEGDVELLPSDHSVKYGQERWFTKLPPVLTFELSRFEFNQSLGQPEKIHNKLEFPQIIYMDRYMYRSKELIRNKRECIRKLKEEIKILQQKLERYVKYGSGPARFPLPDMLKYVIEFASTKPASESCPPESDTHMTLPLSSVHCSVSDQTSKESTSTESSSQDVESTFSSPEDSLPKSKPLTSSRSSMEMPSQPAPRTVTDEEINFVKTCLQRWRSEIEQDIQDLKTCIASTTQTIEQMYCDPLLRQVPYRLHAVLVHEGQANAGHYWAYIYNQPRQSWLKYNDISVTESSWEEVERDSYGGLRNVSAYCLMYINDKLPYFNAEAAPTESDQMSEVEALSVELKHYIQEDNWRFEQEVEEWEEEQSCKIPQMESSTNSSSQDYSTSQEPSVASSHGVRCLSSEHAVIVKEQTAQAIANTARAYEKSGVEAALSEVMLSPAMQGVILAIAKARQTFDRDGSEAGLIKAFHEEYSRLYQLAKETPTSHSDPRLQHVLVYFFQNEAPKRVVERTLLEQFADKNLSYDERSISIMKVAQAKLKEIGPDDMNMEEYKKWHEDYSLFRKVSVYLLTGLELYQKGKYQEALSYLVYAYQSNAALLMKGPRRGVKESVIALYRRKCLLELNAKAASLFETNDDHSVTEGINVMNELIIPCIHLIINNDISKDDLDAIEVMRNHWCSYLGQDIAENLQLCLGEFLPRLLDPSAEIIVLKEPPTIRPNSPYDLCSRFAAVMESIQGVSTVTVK
How it was run: as §1

Measured: log2 ratio of Biotin-Ahx-Ub-VS probe labelling

Sequence of USP24 (Q9UPU5 whole entry): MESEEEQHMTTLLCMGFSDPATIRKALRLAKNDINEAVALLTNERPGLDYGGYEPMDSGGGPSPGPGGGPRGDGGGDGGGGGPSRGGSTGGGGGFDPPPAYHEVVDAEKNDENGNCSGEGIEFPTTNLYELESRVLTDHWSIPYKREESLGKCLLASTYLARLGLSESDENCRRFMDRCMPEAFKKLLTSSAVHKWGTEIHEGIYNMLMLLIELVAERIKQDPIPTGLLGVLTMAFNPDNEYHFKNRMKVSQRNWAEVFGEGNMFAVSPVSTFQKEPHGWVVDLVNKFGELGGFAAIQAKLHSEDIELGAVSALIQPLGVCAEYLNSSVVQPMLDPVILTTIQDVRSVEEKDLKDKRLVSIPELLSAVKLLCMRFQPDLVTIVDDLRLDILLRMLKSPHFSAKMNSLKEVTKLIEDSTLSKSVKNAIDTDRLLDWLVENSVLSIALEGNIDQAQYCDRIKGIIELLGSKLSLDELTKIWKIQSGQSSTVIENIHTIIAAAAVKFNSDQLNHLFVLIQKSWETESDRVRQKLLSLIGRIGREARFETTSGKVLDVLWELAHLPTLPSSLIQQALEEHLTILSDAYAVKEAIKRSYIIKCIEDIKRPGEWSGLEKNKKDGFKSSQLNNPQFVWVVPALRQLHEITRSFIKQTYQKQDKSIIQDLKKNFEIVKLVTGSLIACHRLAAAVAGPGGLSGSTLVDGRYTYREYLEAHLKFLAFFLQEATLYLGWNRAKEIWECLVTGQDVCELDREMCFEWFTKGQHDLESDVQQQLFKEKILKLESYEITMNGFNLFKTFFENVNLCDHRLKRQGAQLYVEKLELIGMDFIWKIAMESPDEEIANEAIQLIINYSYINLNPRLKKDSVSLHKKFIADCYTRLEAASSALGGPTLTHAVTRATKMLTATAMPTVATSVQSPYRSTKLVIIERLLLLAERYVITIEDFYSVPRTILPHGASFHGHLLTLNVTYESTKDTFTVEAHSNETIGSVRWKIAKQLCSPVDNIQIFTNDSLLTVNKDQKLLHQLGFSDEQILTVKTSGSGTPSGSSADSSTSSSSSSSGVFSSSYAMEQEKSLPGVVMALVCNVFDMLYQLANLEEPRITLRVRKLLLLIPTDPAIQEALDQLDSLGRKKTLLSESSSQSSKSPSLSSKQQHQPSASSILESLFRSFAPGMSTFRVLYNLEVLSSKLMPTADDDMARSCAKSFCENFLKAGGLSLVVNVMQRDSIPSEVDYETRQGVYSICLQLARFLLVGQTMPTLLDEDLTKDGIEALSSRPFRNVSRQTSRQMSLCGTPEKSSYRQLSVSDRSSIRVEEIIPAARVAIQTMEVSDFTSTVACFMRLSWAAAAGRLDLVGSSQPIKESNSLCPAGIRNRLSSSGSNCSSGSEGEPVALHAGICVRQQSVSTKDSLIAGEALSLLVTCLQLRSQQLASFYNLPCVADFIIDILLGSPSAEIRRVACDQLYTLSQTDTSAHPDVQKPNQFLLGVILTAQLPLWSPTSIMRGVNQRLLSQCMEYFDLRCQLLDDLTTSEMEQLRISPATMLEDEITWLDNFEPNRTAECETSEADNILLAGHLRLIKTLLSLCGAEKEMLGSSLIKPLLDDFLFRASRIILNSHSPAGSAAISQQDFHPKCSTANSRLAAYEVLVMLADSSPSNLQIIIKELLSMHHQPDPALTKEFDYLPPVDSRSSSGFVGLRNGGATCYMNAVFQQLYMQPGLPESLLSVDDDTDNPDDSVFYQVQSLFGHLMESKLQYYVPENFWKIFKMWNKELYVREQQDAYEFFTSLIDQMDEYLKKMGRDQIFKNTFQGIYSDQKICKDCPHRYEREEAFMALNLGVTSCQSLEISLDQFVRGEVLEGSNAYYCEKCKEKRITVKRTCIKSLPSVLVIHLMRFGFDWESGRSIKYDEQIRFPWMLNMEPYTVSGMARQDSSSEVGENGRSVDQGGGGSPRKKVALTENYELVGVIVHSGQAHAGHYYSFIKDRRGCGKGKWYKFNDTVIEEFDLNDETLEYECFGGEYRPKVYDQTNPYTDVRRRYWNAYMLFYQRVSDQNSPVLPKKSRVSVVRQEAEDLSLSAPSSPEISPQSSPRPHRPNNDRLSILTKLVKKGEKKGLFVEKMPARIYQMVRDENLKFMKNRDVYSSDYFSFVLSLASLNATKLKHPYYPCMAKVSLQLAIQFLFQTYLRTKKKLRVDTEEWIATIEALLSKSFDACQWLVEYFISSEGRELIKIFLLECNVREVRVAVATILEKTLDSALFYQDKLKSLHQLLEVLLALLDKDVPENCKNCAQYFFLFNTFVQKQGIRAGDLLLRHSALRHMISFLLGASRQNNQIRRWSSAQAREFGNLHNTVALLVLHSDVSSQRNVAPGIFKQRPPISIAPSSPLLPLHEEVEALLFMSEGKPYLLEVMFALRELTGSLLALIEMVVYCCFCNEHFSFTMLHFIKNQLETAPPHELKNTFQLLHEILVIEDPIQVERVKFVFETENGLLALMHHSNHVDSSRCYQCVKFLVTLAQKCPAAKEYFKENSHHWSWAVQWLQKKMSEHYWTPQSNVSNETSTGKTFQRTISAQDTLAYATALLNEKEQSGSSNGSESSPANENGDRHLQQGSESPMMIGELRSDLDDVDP

CN(Cc1nc2ccccc2[nH]1)C(=O)CCl.Cl
inactive: USP19 -0.0932 | USP24 -0.721 | USP25 0.0889 | USP28 -0.218
